For part of these data: Entries with a potency or affinity are not part of this list.
Experiments:
Design in all cases: scale not given: direction of the effect not stated beside the values
[1] = target: Protein translocase subunit SecA (Escherichia coli (strain K12)) (UniProt P10408); assay: Assay to Identify E. coli SecA ATPase Inhibitors; format: functional; conditions: 30 µM
[2] = target: T1, Ubiquitin-activating enzyme e1, putative (Leishmania donovani (strain BPK282A1)) (UniProt E9BSI1); assay: Leishmania donovani Ubiquitin Activating Enzyme (LdE1); format: functional; conditions: 30 µM
T1 sequence (whole entry): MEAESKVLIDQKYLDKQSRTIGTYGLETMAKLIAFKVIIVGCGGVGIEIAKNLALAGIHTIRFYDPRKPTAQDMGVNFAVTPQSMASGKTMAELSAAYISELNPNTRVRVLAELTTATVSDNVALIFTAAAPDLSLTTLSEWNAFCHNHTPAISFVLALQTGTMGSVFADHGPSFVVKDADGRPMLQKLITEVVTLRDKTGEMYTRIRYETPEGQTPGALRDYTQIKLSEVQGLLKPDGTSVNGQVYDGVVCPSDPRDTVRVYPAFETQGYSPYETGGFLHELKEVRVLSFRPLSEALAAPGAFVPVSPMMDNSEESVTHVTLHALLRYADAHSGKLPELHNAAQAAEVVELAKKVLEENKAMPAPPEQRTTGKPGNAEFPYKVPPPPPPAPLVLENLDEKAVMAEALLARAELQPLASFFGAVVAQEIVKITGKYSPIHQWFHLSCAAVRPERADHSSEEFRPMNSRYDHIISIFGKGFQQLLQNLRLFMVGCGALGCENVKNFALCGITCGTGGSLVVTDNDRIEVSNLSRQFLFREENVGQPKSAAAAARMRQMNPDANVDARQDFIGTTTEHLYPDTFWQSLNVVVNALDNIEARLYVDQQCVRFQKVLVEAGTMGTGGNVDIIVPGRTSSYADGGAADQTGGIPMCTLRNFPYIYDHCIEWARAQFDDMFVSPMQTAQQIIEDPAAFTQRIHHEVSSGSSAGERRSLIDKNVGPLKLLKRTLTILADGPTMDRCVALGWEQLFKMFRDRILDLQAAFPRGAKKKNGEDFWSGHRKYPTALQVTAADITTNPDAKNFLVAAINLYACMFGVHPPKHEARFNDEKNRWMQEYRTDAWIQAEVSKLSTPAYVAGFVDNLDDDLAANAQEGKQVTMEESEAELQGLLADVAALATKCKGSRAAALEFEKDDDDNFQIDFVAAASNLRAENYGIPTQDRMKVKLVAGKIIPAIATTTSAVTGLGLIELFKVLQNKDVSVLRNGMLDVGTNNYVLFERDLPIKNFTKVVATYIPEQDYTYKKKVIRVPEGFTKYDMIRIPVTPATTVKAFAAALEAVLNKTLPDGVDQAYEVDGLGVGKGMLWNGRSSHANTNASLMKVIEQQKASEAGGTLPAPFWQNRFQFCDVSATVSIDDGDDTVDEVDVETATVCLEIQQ

[3] = target: Sialic acid-binding Ig-like lectin 9 (Homo sapiens) (UniProt Q9Y336); assay: Hs-Siglec9 ALPHAscreen SOP 20170721; conditions: 10 µM
[4] = tested on: Trypanosoma cruzi; assay: Trypanosoma cruzi phosphomannomutase and mannose-1-phosphate guanylyltransferase assay; format: functional; conditions: 10 µM
[5] = target: T2, Arginase-2, mitochondrial (Homo sapiens) (UniProt P78540); assay: in vitro enzyme assay to detect the production of urea directly proportional to the activity of Arginase II; format: functional; conditions: 33.3 µM; further: in the data most compounds retested in dose-response had high values
T2 sequence (whole entry): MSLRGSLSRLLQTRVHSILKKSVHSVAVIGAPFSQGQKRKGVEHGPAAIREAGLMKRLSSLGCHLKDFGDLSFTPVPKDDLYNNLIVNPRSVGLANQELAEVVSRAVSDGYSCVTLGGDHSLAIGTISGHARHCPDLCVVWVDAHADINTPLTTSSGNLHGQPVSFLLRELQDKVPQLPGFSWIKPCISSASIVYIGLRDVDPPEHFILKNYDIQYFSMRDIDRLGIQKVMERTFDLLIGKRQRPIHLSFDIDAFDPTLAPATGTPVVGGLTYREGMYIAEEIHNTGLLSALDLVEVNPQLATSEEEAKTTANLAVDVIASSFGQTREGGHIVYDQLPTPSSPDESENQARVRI

[6] = target: T3, Proteasome subunit beta (Trypanosoma cruzi) (UniProt O96673); assay: Trypanosoma cruzi proteasome chymotrypsin-like activity (TcProtChymo) assay.; further: in the data most compounds retested in dose-response had high values; format: functional; conditions: 9.37 µM
T3 sequence (whole entry): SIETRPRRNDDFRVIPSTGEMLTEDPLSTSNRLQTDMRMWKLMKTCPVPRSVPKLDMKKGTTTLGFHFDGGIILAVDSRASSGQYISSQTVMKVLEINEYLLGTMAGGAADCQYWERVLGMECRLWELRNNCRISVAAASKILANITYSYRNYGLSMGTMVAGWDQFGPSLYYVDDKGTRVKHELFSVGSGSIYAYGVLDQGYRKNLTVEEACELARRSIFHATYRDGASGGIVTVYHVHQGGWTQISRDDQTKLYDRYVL

[7] = species: Homo sapiens; assay: To identify inhibition of the IFN signalling (Jak-Stat) pathway via expression of an eGFP reporter gene under the control of an IFN-stimulated response element (ISRE) containing MxA promoter.; format: functional; conditions: 30 µM
[8] = target: T4, Tyrosyl-tRNA synthetase, putative (Trypanosoma cruzi (strain CL Brener)) (UniProt Q4DSP6); assay: Trypanosoma cruzi tyrosyl tRNA synthetase (TcYRS) _High Tyrosine SOP; format: functional; conditions: 30 µM; further: in the data most compounds retested in dose-response had high values
T4 sequence (whole entry): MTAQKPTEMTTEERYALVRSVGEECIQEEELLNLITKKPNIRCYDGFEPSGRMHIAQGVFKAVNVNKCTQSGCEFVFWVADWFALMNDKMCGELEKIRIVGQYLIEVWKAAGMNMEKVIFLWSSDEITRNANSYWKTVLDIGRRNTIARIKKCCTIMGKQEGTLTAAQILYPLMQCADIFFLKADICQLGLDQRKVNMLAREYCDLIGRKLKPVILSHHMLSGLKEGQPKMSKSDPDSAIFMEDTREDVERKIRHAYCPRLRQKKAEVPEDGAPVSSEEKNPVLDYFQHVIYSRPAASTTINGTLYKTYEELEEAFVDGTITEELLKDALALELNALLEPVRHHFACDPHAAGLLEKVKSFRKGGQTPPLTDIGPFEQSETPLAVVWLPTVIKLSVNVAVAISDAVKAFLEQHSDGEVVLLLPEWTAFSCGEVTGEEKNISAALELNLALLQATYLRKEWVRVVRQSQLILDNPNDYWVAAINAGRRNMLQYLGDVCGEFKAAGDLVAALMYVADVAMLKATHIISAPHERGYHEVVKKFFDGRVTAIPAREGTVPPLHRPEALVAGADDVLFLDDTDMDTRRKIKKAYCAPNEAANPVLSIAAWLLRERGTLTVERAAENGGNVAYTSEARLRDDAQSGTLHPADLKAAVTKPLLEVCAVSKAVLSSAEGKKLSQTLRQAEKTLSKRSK

[9] = target: T4, Tyrosyl-tRNA synthetase, putative (Trypanosoma cruzi (strain CL Brener)); assay: Trypanosoma cruzi tyrosyl tRNA synthetase (TcYRS) SOP; format: functional; conditions: 30 µM
[10] = target: Chromo domain-containing protein 1 (Saccharomyces cerevisiae (strain ATCC 204508 / S288c) (Baker's yeast)) (UniProt P32657); assay: ScCHD-1 Enzyme Inhibition Assay; format: functional; conditions: 30 µM; further: in the data most compounds retested in dose-response had high values
Chain of Chromo domain-containing protein 1 (Saccharomyces cerevisiae (strain ATCC 204508 / S288c) (Baker's yeast)) (P32657 whole entry, the tested form may be a part): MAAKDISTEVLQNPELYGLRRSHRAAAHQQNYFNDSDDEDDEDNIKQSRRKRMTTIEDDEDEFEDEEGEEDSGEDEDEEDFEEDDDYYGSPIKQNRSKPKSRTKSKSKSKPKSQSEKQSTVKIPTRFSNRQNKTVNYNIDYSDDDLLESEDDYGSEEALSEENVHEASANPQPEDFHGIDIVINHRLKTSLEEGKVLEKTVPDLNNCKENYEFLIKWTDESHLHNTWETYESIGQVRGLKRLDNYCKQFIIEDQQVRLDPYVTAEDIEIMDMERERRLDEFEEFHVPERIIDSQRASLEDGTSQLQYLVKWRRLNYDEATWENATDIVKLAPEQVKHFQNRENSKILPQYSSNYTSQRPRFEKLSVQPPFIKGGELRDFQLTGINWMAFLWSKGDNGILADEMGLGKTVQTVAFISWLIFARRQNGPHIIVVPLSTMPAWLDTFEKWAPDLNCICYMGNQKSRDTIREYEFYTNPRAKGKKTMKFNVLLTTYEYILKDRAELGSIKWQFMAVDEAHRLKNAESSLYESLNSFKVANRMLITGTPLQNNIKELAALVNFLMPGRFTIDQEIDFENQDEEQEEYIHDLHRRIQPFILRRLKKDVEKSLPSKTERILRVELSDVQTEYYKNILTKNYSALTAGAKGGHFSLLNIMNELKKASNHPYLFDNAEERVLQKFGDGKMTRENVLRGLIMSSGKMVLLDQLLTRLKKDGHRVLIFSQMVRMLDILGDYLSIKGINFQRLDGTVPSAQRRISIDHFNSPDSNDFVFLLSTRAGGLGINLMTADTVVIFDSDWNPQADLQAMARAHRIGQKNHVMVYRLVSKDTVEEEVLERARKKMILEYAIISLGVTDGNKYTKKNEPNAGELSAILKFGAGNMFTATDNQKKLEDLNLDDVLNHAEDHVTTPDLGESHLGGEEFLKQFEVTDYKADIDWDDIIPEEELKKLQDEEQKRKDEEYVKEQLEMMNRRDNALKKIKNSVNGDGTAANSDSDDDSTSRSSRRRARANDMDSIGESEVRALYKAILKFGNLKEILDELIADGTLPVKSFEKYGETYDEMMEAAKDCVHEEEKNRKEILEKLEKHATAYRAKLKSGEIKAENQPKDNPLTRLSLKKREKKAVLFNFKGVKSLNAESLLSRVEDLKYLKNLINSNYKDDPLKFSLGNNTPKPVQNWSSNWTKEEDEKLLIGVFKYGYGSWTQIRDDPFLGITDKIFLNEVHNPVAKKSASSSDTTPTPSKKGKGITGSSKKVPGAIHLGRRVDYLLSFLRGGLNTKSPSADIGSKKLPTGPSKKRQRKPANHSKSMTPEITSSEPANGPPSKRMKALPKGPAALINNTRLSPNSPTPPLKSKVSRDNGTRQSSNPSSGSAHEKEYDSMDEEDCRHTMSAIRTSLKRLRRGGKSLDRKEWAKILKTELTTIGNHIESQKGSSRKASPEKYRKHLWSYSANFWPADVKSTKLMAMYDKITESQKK

Chain of Sialic acid-binding Ig-like lectin 9 (Homo sapiens) (Q9Y336 whole entry): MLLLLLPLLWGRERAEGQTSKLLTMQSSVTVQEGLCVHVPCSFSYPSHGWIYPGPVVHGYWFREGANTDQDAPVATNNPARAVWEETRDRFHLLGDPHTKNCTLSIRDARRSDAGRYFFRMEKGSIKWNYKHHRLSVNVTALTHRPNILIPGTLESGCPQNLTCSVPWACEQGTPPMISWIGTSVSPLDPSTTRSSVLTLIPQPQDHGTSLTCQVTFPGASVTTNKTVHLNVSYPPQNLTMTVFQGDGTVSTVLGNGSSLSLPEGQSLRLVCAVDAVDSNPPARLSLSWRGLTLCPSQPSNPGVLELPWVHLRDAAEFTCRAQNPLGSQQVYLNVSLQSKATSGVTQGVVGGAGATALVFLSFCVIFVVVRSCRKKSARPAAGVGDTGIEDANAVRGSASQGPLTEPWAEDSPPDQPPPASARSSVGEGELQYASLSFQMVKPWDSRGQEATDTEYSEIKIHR
Chain of Protein translocase subunit SecA (Escherichia coli (strain K12)) (P10408 whole entry): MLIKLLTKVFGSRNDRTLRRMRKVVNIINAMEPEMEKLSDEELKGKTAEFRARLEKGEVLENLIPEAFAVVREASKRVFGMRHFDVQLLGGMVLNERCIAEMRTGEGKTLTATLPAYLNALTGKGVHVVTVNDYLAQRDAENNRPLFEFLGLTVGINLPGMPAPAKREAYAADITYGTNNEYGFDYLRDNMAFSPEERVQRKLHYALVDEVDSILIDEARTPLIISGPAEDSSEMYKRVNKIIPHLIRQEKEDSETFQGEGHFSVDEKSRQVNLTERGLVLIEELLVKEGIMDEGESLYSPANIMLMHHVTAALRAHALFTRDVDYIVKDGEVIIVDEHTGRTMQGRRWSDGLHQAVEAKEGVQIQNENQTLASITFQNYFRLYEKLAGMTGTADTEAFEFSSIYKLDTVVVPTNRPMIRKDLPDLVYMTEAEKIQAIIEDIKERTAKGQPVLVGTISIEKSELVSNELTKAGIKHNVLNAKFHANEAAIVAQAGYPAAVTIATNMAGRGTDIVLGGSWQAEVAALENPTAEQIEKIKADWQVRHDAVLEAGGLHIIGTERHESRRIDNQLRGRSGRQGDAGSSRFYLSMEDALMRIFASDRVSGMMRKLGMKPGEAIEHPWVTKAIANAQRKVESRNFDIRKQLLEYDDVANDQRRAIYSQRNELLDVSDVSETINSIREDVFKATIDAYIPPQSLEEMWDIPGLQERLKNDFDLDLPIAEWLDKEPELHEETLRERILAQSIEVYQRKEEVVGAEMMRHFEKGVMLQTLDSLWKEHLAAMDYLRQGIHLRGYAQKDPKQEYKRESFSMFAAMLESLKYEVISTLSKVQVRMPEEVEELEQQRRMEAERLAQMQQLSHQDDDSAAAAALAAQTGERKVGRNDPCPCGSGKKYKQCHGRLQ

Compound | Percent Effect [1] | Percent Effect [2] | Percent Effect [3] | Percent Effect [4] | Percent Effect [5] | Percent Effect [6] | Percent Effect [7] | Percent Effect [8] | Percent Effect [9] | Percent Effect [10]
Cc1ccc(NC2CCN(C(=O)c3cc(C(N)=O)cs3)CC2)nn1 | -3.49% | 2.67% | 2.8% | 1.41% | 0.444% | 7.55% | 21.6% | 1.58% | 5.13% | -4.07%
COc1cc(S(=O)(=O)N2CCCc3ccccc32)cc(C(=O)O)c1OC | -5.67% | 0% | 10.6% | -0.201% | -3.99% | 7.38% | 9.13% | 0.526% | 7.69% | -5.31%
O=C(Cn1cc(-c2ccccc2)ncc1=O)Nc1nnc[nH]1 | -1.82% | 8.11% | 4.37% | 2.42% | 8.74% | 20.4% | -1.74% | 6.92% | 19.5% | 83.7%
O=C(NCC1CC1)[C@H]1C[C@H]2OCC[C@H]2N(Cc2ccsc2)C1 | -6.05% | -3.9% | -0.139% | -1.85% | -6.07% | 2.38% | -7.12% | -2.63% | 0% | -0.205%
Cc1occc1C(=O)NCc1ccc(N2CCCC(C(N)=O)C2)cc1 (stereo not given) | -2.46% | 8% | -3.46% | -3.61% | 10.6% | 13% | 16.5% | 2.63% | 7.69% | -9.94%
O=C(C1CCOC1)N1CC[C@@H](O)[C@@H]1Cc1ccccc1 (stereo not given in full) | -4.39% | -14.3% | -3.29% | -10.1% | 3.2% | 6.09% | -3.1% | -28% | -60% | -3.36%
CN(C)c1cc(C(=O)N2CCN(S(C)(=O)=O)CC2)ccn1 | -7.92% | 10.3% | -9.31% | -5.35% | -2.46% | 6.23% | 25.7% | 4.31% | 8.43% | -0.991%
O=C(C1CCCCC1)N1CCC2(CCCN2CC2CC2)CC1 | -2.94% | 11.7% | -2.33% | -3.56% | 1.37% | 3.18% | 13.7% | 2.9% | 2.5% | -6.38%
CC(C)CN1CCN(C(=O)NCc2cccnc2-n2cccn2)CC1 | -3.93% | 16% | -3.1% | -6.02% | -2.22% | 10.4% | 2.63% | 5.79% | 7.69% | -11.7%
CC(=O)N1CC(=O)N(c2ccccc2)CC12CCN(CC1CC1)C2 (stereo not given) | -11% | 1.3% | 22.2% | -1.27% | -2.02% | 12.1% | 15.9% | 2.63% | -5.13% | -0.48%
c1cnn(CC2CCCCN2Cc2cn3ccsc3n2)c1 (stereo not given) | -2.05% | 10.3% | 13.3% | 9.67% | 0% | 9.98% | 15.8% | 10.1% | 18.1% | -1.18%
CC(C)Cc1nc(OCC(N)=O)c(C#N)c2c1CCC2 | -2.5% | 5.41% | 10.8% | -9.99% | 1.75% | 19.4% | 20.7% | 3.72% | 7.32% | -3.73%
O=C(Nc1nccs1)NC1CCN(Cc2ccccc2)C1 (stereo not given) | 0.43% | 15.4% | -11.5% | 7.04% | 4.51% | 9.13% | -11.6% | 6.22% | 22.9% | 1.47%
COCC(=O)N1CCC2(CCN(Cc3ccccn3)CC2)CC1 | -4.25% | 6.49% | 6.7% | 4.77% | 11.7% | 12.3% | -3.67% | 1.58% | 5.13% | 15%
CCNc1nc2c(s1)C(=O)CN(C(=O)NCCc1ccccc1)C2 | -3.42% | 5.33% | -0.604% | -6.43% | 3.99% | -1.95% | 9.15% | 1.58% | 2.56% | 2.08%
CC(C)c1ncc(S(C)(=O)=O)c(C2CCCNC2)n1 (stereo not given) | -5.26% | 10.8% | 16.7% | 6.11% | 14.3% | 3.94% | -1.56% | 6.92% | 17.1% | -3.61%
CCc1nc(CN2CCCN(C(=O)CCSC)CC2)cs1 | -1.79% | 12.8% | -12.3% | -7.98% | 6.15% | 9.81% | 22.8% | 0.478% | 18.1% | -4.21%
CCN(Cc1cccc2c1OCO2)C(=O)Nc1ccncc1 | -0.455% | -2.6% | 12.1% | -2.8% | -2.25% | 2.81% | 34.4% | 0.98% | 0% | 5.59%
Cc1cc(-c2nn(C)c(Cl)c2CN2CCOCC2CC(=O)O)no1 (stereo not given) | -6.59% | 10.8% | 10.3% | 5.92% | 15.7% | 12.2% | 22.2% | 7.98% | 12.2% | -0.504%
Cc1nc(-c2cccc(C(=O)O)c2)cc(C2CCN(C(C)C)C2)n1 (stereo not given) | -2.85% | 6.67% | 1.03% | -1.18% | 4.87% | 9.69% | 1.3% | 6.35% | 17.5% | -15.1%
NC(=O)CC1CCN(C(=O)NCc2ccccc2-n2cccn2)CC1 | -5.04% | 21.3% | 5.25% | -0.602% | -1.77% | 9.41% | 15% | 7.89% | 15.4% | -10.3%
Fc1ccccc1Cc1noc(CN2CCCC(CN3CCCC3)C2)n1 (stereo not given) | -7.22% | -2.7% | 4.23% | 7.86% | -2.45% | 3.08% | -6.53% | 6.92% | 12.2% | -3.21%
CS(=O)(=O)NCC1CCCN(C(=O)COc2ccc(F)cc2)C1 (stereo not given) | -1.75% | 10.3% | -7.96% | 9.86% | 1.23% | 3.5% | 12.5% | 4.31% | -146% | -6.15%
O=C1NC2(CCN(Cc3nccs3)CC2)CC1c1ccncc1 (stereo not given) | -7.46% | 9.09% | 9.45% | 6.13% | -6.07% | 6.8% | -18.5% | 3.68% | 10.3% | 0.471%
NC(=O)CN1CCC(C(=O)N2CCCC(OCc3cccnc3)C2)CC1 (stereo not given) | -5.86% | 2.7% | 1.65% | -2.23% | -0.35% | 6.16% | 9.22% | 4.79% | 14.6% | 1.71%
Cn1cc(C(=O)N2CCCC(Cc3nccs3)C2)cn1 (stereo not given) | -2.98% | 12% | -0.254% | -2.96% | 3.54% | 7.55% | 6.88% | 2.12% | 15% | -16.3%
NC(=O)c1cc(NC(=O)NCCc2cc(F)cc(F)c2)ccc1F | -0.0438% | 10.4% | 8.44% | 0.56% | -2.66% | 5.26% | -4.36% | 5.88% | 23.5% | -11.6%

— ChEMBL document CHEMBL3988442, “University of Dundee, Small-Polar-MMV Screening Library” (2021)
